# This is part of a sample that, as a whole, favours compounds with a hit. Of some 79,000 tested, about 15% had one in any assay. Unmarked numbers belong to inactive results. Calls of active or inactive are those of the source. Rule as the data show it: active = growth inhibition above about 70%; inactive = the rest.
# What was measured:
# [1] = NCI Yeast Anticancer Drug Screen. Data for the rad52 strain (AID 147);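 also: 0% = growth of vehicle-treated control cultures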; conditions: S. cerevisiae rad52 mutant growth inhibition, active compounds read high
# Method in brief: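 Compounds are applied to a genetically defined yeast strain lacking normal DNA damage repair, and inhibition of growth is expressed relative to cultures given vehicle only.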
# [2] = NCI Yeast Anticancer Drug Screen. Data for the wt1 strain (AID 149);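 also: 0% = growth of vehicle-treated wt1 cultures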; conditions: S. cerevisiae wt1 strain (SPY 50644) growth inhibition, active compounds read high
# Method in brief: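 wt1 yeast, compound-treated; % growth inhibition vs vehicle control.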
# [3] = NCI Yeast Anticancer Drug Screen. Data for the rad50EPP+ strain (AID 151);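 also: 0% = growth of vehicle-treated control cultures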; conditions: S. cerevisiae rad50 mutant strain, active compounds read high
# Method in brief: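 Compounds were applied to the rad50EPP+ yeast strain, which bears a defined DNA repair alteration, and growth inhibition was determined relative to vehicle-treated cultures.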
# [4] = NCI Yeast Anticancer Drug Screen. Data for the mgt1 strain (AID 153); conditions: S. cerevisiae mgt1 mutant growth inhibition, active compounds read high
# Method in brief: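 Strain: mgt1 yeast, one of a set carrying defined DNA damage repair or cell cycle control alterations. Compound-treated growth compared with vehicle.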
# [5] = NCI Yeast Anticancer Drug Screen. Data for the rad50 strain (AID 155);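 also: 0% = growth of vehicle-only cultures of the same strain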; conditions: S. cerevisiae rad50 strain growth inhibition, active compounds read high
# Method in brief: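 Genetically altered yeast (DNA repair pathway); compound treatment; growth inhibition vs vehicle ctrl.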
# [6] = NCI Yeast Anticancer Drug Screen. Data for the mec2-1 strain (AID 157); conditions: S. cerevisiae mec2-1 strain, active compounds read high
# Method in brief: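 Strain: mec2-1 (DNA repair/cell cycle alteration). Compound exposure, then growth measured; inhibition expressed relative to vehicle.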
# [7] = NCI Yeast Anticancer Drug Screen. Data for the rad14 strain (AID 159);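 also: 0% = growth of vehicle-treated control cultures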; conditions: S. cerevisiae rad14 strain growth inhibition, active compounds read high
# Method in brief: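 Test compounds were applied to a repair-deficient yeast strain. Its growth was then compared with that of cultures given vehicle alone, and inhibition was expressed relative to those controls.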
# [8] = NCI Yeast Anticancer Drug Screen. Data for the sgs1 mgt1 strain (AID 161);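 also: 0% = growth of cultures given vehicle only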; conditions: S. cerevisiae sgs1 mgt1 strain, active compounds read high
# Method in brief: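 Genetically altered yeast, compound exposure, growth inhibition relative to vehicle.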
# [9] = NCI Yeast Anticancer Drug Screen. Data for the CLN2oe strain (AID 163);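 also: 0% = growth of vehicle-only control cultures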; conditions: S. cerevisiae CLN2oe strain, active compounds read high
# Method in brief: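 Growth of a genetically modified yeast strain is measured after compound exposure and compared with cultures given vehicle alone.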
# [10] = NCI Yeast Anticancer Drug Screen. Data for the cln2 rad14 strain (AID 165);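 also: 0% = growth equal to vehicle treated cultures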; conditions: S. cerevisiae cln2 rad14 strain, active compounds read high
# Method in brief: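 Compounds are applied to the cln2 rad14 yeast strain, and growth is then compared with that of vehicle-treated cultures to give inhibition.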
# [11] = NCI Yeast Anticancer Drug Screen. Data for the bub3 strain (AID 167); conditions: S. cerevisiae bub3 mutant strain, active compounds read high
# Method in brief: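 Yeast carrying a defined mutation is treated with each compound, and growth is compared with that of vehicle-exposed cells to give inhibition.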
# [12] = NCI Yeast Anticancer Drug Screen. Data for the wt2 strain (AID 169);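 also: 0% = growth of vehicle-treated yeast cultures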; conditions: S. cerevisiae wt2 strain growth inhibition, active compounds read high
# Method in brief: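 This strain belongs to a panel of yeast strains with defined genetic alterations in DNA damage repair or cell cycle control. Compounds are applied, and growth inhibition is measured against vehicle-treated cultures.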
# [13] = NCI Yeast Anticancer Drug Screen. Data for the mlh1 strain (AID 171);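 also: 0% = growth of vehicle-treated control cultures of the same strain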; conditions: S. cerevisiae mlh1 strain growth inhibition, active compounds read high
# Method in brief: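 Growth of the mutant yeast strain after compound exposure, expressed as inhibition relative to vehicle-only controls.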
# [14] = NCI Yeast Anticancer Drug Screen. Data for the sgs1 strain (AID 173);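 also: 0% = growth of vehicle-only control cultures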; conditions: S. cerevisiae sgs1 mutant, active compounds read high
# Method in brief: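 Growth of a yeast strain bearing a defined genetic alteration is measured after compound treatment. Inhibition is expressed relative to vehicle-only controls.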
# [15] = NCI Yeast Anticancer Drug Screen. Data for the mlh1 rad18 strain (AID 175); conditions: S. cerevisiae mlh1 rad18 strain growth inhibition, active compounds read high
# Method in brief: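 Read-out is yeast growth inhibition, calculated against vehicle-only controls. The compound was applied to a strain engineered with DNA damage repair alterations.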
# [16] = NCI Yeast Anticancer Drug Screen. Data for the rad18 strain (AID 177); conditions: S. cerevisiae rad18 mutant growth inhibition, active compounds read high
# Method in brief: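 Growth of the mutant yeast strain after compound exposure, normalised to vehicle-only cultures.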
# [17] = at 5.0 µM (retest, dose inferred, filed as 0.5)
# [18] = at 50.0 µM (retest, dose inferred, filed as 5.0)
smiles,measurement,setting,value
C[C@]12CC[C@H](O)CC1=CC[C@@H]1[C@@H]2CC[C@]2(C)C(=O)CC[C@@H]12,growth inhibition,[1]; at 1.2 µM,-54%
same,growth inhibition,[1]; at 3.7 µM,-47%
same,growth inhibition,[1]; at 11.0 µM,-46%
same,growth inhibition,[1]; at 33.0 µM,69%
same,growth inhibition,[1]; at 100.0 µM,90% (active)
same,growth inhibition,[2]; at 1.2 µM,-44%
same,growth inhibition,[2]; at 3.7 µM,-65%
same,growth inhibition,[2]; at 11.0 µM,-70%
same,growth inhibition,[2]; at 33.0 µM,50%
same,growth inhibition,[2]; at 100.0 µM,87% (active)
same,growth inhibition,[3]; at 1.2 µM,-64%
same,growth inhibition,[3]; at 3.7 µM,4%
same,growth inhibition,[3]; at 11.0 µM,0%
same,growth inhibition,[3]; at 33.0 µM,36%
same,growth inhibition,[3]; at 100.0 µM,65%
same,growth inhibition,[4]; at 1.2 µM,-65%
same,growth inhibition,[4]; at 3.7 µM,-68%
same,growth inhibition,[4]; at 11.0 µM,-62%
same,growth inhibition,[4]; at 33.0 µM,52%
same,growth inhibition,[4]; at 100.0 µM,96% (active)
same,growth inhibition,[5]; at 1.2 µM,-73%
same,growth inhibition,[5]; at 3.7 µM,-41%
same,growth inhibition,[5]; [17],58%
same,growth inhibition,[5]; at 11.0 µM,-57%
same,growth inhibition,[5]; at 33.0 µM,78% (active)
same,growth inhibition,[5]; [18],98% (active)
same,growth inhibition,[5]; at 50.0 µM,88.5% (active)
same,growth inhibition,[5]; at 100.0 µM,91% (active)
same,growth inhibition,[6]; at 1.2 µM,-94%
same,growth inhibition,[6]; at 3.7 µM,-71%
same,growth inhibition,[6]; [17],56%
same,growth inhibition,[6]; at 11.0 µM,-66%
same,growth inhibition,[6]; at 33.0 µM,79% (active)
same,growth inhibition,[6]; [18],98% (active)
same,growth inhibition,[6]; at 50.0 µM,87.8% (active)
same,growth inhibition,[6]; at 100.0 µM,90% (active)
same,growth inhibition,[7]; at 1.2 µM,-57%
same,growth inhibition,[7]; at 3.7 µM,-52%
same,growth inhibition,[7]; at 11.0 µM,-39%
same,growth inhibition,[7]; at 33.0 µM,77% (active)
same,growth inhibition,[7]; at 100.0 µM,96% (active)
same,growth inhibition,[8]; [17],-7%
same,growth inhibition,[8]; [18],80% (active)
same,growth inhibition,[8]; at 50.0 µM,88.1% (active)
same,growth inhibition,[9]; at 1.2 µM,-16%
same,growth inhibition,[9]; at 3.7 µM,2%
same,growth inhibition,[9]; at 11.0 µM,8%
same,growth inhibition,[9]; at 33.0 µM,54%
same,growth inhibition,[9]; at 100.0 µM,94% (active)
same,growth inhibition,[10]; [17],64%
same,growth inhibition,[10]; [18],75% (active)
same,growth inhibition,[10]; at 50.0 µM,88.5% (active)
same,growth inhibition,[11]; at 1.2 µM,-23%
same,growth inhibition,[11]; at 3.7 µM,-36%
same,growth inhibition,[11]; [17],20%
same,growth inhibition,[11]; at 11.0 µM,-17%
same,growth inhibition,[11]; at 33.0 µM,72% (active)
same,growth inhibition,[11]; [18],78% (active)
same,growth inhibition,[11]; at 50.0 µM,86.2% (active)
same,growth inhibition,[11]; at 100.0 µM,92% (active)
same,growth inhibition,[12]; at 1.2 µM,-52%
same,growth inhibition,[12]; at 3.7 µM,-42%
same,growth inhibition,[12]; at 11.0 µM,-37%
same,growth inhibition,[12]; at 33.0 µM,59%
same,growth inhibition,[12]; at 100.0 µM,92% (active)
same,growth inhibition,[13]; at 1.2 µM,-51%
same,growth inhibition,[13]; at 3.7 µM,-81%
same,growth inhibition,[13]; at 11.0 µM,-49%
same,growth inhibition,[13]; at 33.0 µM,37%
same,growth inhibition,[13]; at 100.0 µM,97% (active)
same,growth inhibition,[14]; at 1.2 µM,-75%
same,growth inhibition,[14]; at 3.7 µM,-56%
same,growth inhibition,[14]; at 11.0 µM,-65%
same,growth inhibition,[14]; at 33.0 µM,77% (active)
same,growth inhibition,[14]; at 100.0 µM,97% (active)
same,growth inhibition,[15]; [17],37%
same,growth inhibition,[15]; [18],99% (active)
same,growth inhibition,[15]; at 50.0 µM,87.7% (active)
same,growth inhibition,[16]; at 1.2 µM,-29%
same,growth inhibition,[16]; at 3.7 µM,-24%
same,growth inhibition,[16]; at 11.0 µM,-7%
same,growth inhibition,[16]; at 33.0 µM,78% (active)
same,growth inhibition,[16]; at 100.0 µM,95% (active)
O=[N+]([O-])c1ccc(-n2nc3ccc4c(no[n+]4[O-])c3[n+]2[O-])c([N+](=O)[O-])c1,growth inhibition,[1]; at 1.2 µM,0%
same,growth inhibition,[1]; at 3.7 µM,1%
same,growth inhibition,[1]; at 11.0 µM,2%
same,growth inhibition,[1]; at 33.0 µM,4%
same,growth inhibition,[1]; at 100.0 µM,6%
same,growth inhibition,[2]; at 1.2 µM,-2%
same,growth inhibition,[2]; at 3.7 µM,-2%
same,growth inhibition,[2]; at 11.0 µM,-2%
same,growth inhibition,[2]; at 33.0 µM,0%
same,growth inhibition,[2]; at 100.0 µM,3%
same,growth inhibition,[3]; at 1.2 µM,3%
same,growth inhibition,[3]; at 3.7 µM,8%
same,growth inhibition,[3]; at 11.0 µM,13%
same,growth inhibition,[3]; at 33.0 µM,26%
same,growth inhibition,[3]; at 100.0 µM,24%
same,growth inhibition,[4]; at 1.2 µM,-4%
same,growth inhibition,[4]; at 3.7 µM,-3%
same,growth inhibition,[4]; at 11.0 µM,5%
same,growth inhibition,[4]; at 33.0 µM,-3%
same,growth inhibition,[4]; at 100.0 µM,-2%
same,growth inhibition,[5]; at 1.2 µM,-1%
same,growth inhibition,[5]; at 3.7 µM,1%
same,growth inhibition,[5]; [17],20%
same,growth inhibition,[5]; at 11.0 µM,-5%
same,growth inhibition,[5]; at 33.0 µM,6%
same,growth inhibition,[5]; [18],98% (active)
same,growth inhibition,[5]; at 50.0 µM,30.4%
same,growth inhibition,[5]; at 100.0 µM,4%
same,growth inhibition,[6]; at 1.2 µM,3%
same,growth inhibition,[6]; at 3.7 µM,0%
same,growth inhibition,[6]; [17],23%
same,growth inhibition,[6]; at 11.0 µM,2%
same,growth inhibition,[6]; at 33.0 µM,3%
same,growth inhibition,[6]; [18],98% (active)
same,growth inhibition,[6]; at 50.0 µM,9.9%
same,growth inhibition,[6]; at 100.0 µM,2%
same,growth inhibition,[7]; at 1.2 µM,-3%
same,growth inhibition,[7]; at 3.7 µM,-1%
same,growth inhibition,[7]; at 11.0 µM,7%
same,growth inhibition,[7]; at 33.0 µM,8%
same,growth inhibition,[7]; at 100.0 µM,8%
same,growth inhibition,[8]; [17],16%
same,growth inhibition,[8]; [18],97% (active)
same,growth inhibition,[8]; at 50.0 µM,70.5% (active)
same,growth inhibition,[9]; at 1.2 µM,-1%
same,growth inhibition,[9]; at 3.7 µM,-5%
same,growth inhibition,[9]; at 11.0 µM,-6%
same,growth inhibition,[9]; at 33.0 µM,-2%
same,growth inhibition,[9]; at 100.0 µM,2%
same,growth inhibition,[10]; [17],44%
same,growth inhibition,[10]; [18],97% (active)
same,growth inhibition,[10]; at 50.0 µM,9.9%
same,growth inhibition,[11]; at 1.2 µM,-3%
same,growth inhibition,[11]; at 3.7 µM,1%
same,growth inhibition,[11]; [17],-14%
same,growth inhibition,[11]; at 11.0 µM,10%
same,growth inhibition,[11]; at 33.0 µM,8%
same,growth inhibition,[11]; [18],96% (active)
same,growth inhibition,[11]; at 50.0 µM,66.7%
same,growth inhibition,[11]; at 100.0 µM,9%
same,growth inhibition,[12]; at 1.2 µM,-8%
same,growth inhibition,[12]; at 3.7 µM,-3%
same,growth inhibition,[12]; at 11.0 µM,-2%
same,growth inhibition,[12]; at 33.0 µM,2%
same,growth inhibition,[12]; at 100.0 µM,3%
same,growth inhibition,[13]; at 1.2 µM,0%
same,growth inhibition,[13]; at 3.7 µM,-4%
same,growth inhibition,[13]; at 11.0 µM,-3%
same,growth inhibition,[13]; at 33.0 µM,1%
same,growth inhibition,[13]; at 100.0 µM,-5%
same,growth inhibition,[14]; at 1.2 µM,-1%
same,growth inhibition,[14]; at 3.7 µM,1%
same,growth inhibition,[14]; at 11.0 µM,3%
same,growth inhibition,[14]; at 33.0 µM,4%
same,growth inhibition,[14]; at 100.0 µM,6%
same,growth inhibition,[15]; [17],28%
same,growth inhibition,[15]; [18],97% (active)
same,growth inhibition,[15]; at 50.0 µM,-13.2%
same,growth inhibition,[16]; at 1.2 µM,-1%
same,growth inhibition,[16]; at 3.7 µM,4%
same,growth inhibition,[16]; at 11.0 µM,7%
same,growth inhibition,[16]; at 33.0 µM,1%
same,growth inhibition,[16]; at 100.0 µM,19%

# Source: PubChem BioAssay (NCI)
